Results as given in PubChem BioAssay AID1508621 (National Center for Advancing Translational Sciences (NCATS), 2021).
Records with an inconclusive call do not appear. A call without a number means that no potency is given here. Active and inactive are the calls of the source. Calls follow the shape of the dose curve; as a rule, active = well fitted inhibition curve with a large enough effect; inconclusive = small, poorly fitted or top-dose-only effect; inactive = no such curve, though single readings can be large or run the other way.
Potency is read from the fitted curve at half-maximal effect.

Test: Confirmatory qHTS for Identification of Small Molecule Inhibitors of Huntingtin Promoter Activity; also: nearly all actives have a fitted effect of over 65% in size
Conditions: HEK293 HTT promoter firefly luciferase reporter, 24 h; series mostly up to 57.5 µM
How it was run: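 Plated reporter HEK293 cells (24 h) received library compounds at up to 57.5 uM final or 50 uM PTC124, incubated 24 h at 37C; firefly luciferase luminescence was then recorded with Dual-Glo reagent.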
For `CCOc1ccccc1C(=O)Nc1nc2c(s1)CC(C)CC2` (configuration not stated), the Potency was “inactive”.
For `COC(=O)c1c(C)oc2ccc(N(C(=O)c3ccncc3)S(=O)(=O)c3ccc(OC)cc3)cc12`, the Potency was 3.79 µM (active).
For `Cc1ccc(C)c(-n2nnc(C(=O)Nc3ccc(Br)cc3)c2C)c1`, the Potency was “inactive”.
For `COc1ccc(C(C)n2c(C)c3c(C)nnc(C)c3c2C)cc1` (configuration not stated), the Potency was “inactive”.
In the case of `CCCCC(=O)Nc1cccc(-c2nc3ccccc3s2)c1`, the Potency is reported as “inactive”.
With `COc1cc2nc(N3CCCN(C)CC3)nc(NC3CCN(Cc4ccccc4)CC3)c2cc1OC` the Potency was 26.9 µM (active).
With `CCc1ccccc1-n1c(SCC(=O)Nc2ccc(C)cc2)nc2n[nH]c(C)c2c1=N` the Potency was 13.5 µM (active).
For `CCCCOC(=O)c1ccc(NC(=O)c2sc3nc(C)cc(C)c3c2N)cc1`, the Potency was 12 µM (active).
In the case of `COc1ccc(-c2noc(N3CCC(C(=O)N4CCN(c5cccc(OC)c5)CC4)CC3)n2)cc1`, the Potency is reported as 1.35 µM (active).
For `Cc1cc(C)cc(NC(=O)Nc2cccs2)c1`, the Potency was “inactive”.
With `CCN(CCCNC(=O)c1cc2cc3ccc(C)cc3nc2s1)c1ccccc1` the Potency was “inactive”.
In the case of `CCOc1ccc(C(=O)N(Cc2cc(OC)c(OC)c(OC)c2)c2ccccn2)cc1`, the Potency is reported as “inactive”.
In the case of `O=c1c(-c2ccc(O)cc2)coc2cc(O)ccc12`, the Potency is reported as “inactive”.
For `Cc1cccc(S(=O)(=O)Nc2cccc(-c3ccc(N4CCCCC4)nn3)c2)c1`, the Potency was “inactive”.
In the case of `CCn1cc(C(=O)N2CCN(c3ccc(C)cc3)C(C)C2)c(=O)c2cc(S(=O)(=O)N3CCCC3)ccc21` (configuration not stated), the Potency is reported as “inactive”.
For `Cc1ccc(C)c(OCCCC(C)(C)C(=O)O)c1`, the Potency was “inactive”.
With `CN(C)c1ccc(C(=C2C=CC(=[N+](C)C)C=C2)c2ccc(N(C)C)cc2)cc1` the Potency was 3.01 µM (active).
For `COc1ccccc1N=c1scc(-c2ccc(S(=O)(=O)N3CCCC3)cc2)n1C`, the Potency was 4.78 µM (active).
For `COC(=O)C1=C(C)NC(C)=C(C(=O)OCC(C)=O)C1c1ccccc1[N+](=O)[O-]` (configuration not stated), the Potency was “inactive”.
For `Cc1cc(NC(=O)c2cc(-c3ccc(Cl)cc3)on2)nn1Cc1ccc(Cl)cc1`, the Potency was “inactive”.
In the case of `COc1cccc(N2CCN(C(=O)c3ccc4nc(N5CCC(C)CC5)sc4c3)CC2)c1`, the Potency is reported as 8.49 µM (active).
With `Cc1ccc2nc(-c3ccncc3)c(Nc3ccccc3C)n2c1` the Potency was “inactive”.
With `CCOc1ccc(-n2c(/C=C/c3cccc(F)c3)nc3cc(OC)c(OC)cc3c2=O)cc1` the Potency was “inactive”.
In the case of `Cc1nc(Nc2n[nH]c3c2CN(C(=O)N[C@H](CN(C)C)c2ccccc2)C3(C)C)c2sccc2n1`, the Potency is reported as “inactive”.
In the case of `CC(C)Oc1ccc(C(=O)N(Cc2ccco2)c2ccccn2)cc1`, the Potency is reported as “inactive”.
With `COc1ccc(-c2ccc3ncc4c(c3c2)n(-c2ccc(N3CCNCC3)c(C(F)(F)F)c2)c(=O)n4C)cn1` the Potency was “inactive”.
In the case of `CO[C@H]1C=CC=C(C)C(=O)NC2=CC(=O)C(NCCN(C)C)=C(C[C@@H](C)C[C@H](OC)[C@@H](O)[C@@H](C)C=C(C)[C@@H]1OC(N)=O)C2=O`, the Potency is reported as “inactive”.
With `Cc1ccccc1C(=O)Nc1nc(-c2ccc(Br)cc2)ns1` the Potency was “inactive”.
With `CC(=O)N1CCCc2cc(S(=O)(=O)N3CCCC(C(=O)N4CCN(c5ccccc5)CC4)C3)ccc21` (configuration not stated) the Potency was 9.53 µM (active).
With `Cc1ccc(CN2CCSc3ccc(C(=O)NCC(C)c4ccccc4)cc32)cc1` (configuration not stated) the Potency was “inactive”.
For `NC(=O)Nc1cc(-c2ccc(CN3CCOCC3)cc2)sc1C(N)=O`, the Potency was “inactive”.
For `COc1ccccc1C1Nc2c(sc3nc(C)cc(C)c23)C(=O)N1c1ccccc1` (configuration not stated), the Potency was “inactive”.
With `COc1ccc(Cn2c(CO)cnc2SCc2ccc(F)cc2)cc1` the Potency was “inactive”.
With `O=C(Nc1cccc(Cl)c1)c1c(NC(=O)C(F)(F)F)sc2c1CCCC2` the Potency was 4.26 µM (active).
In the case of `Cn1c(NCCN(CCO)CCCc2ccc([N+](=O)[O-])cc2)cc(=O)n(C)c1=O`, the Potency is reported as “inactive”.
In the case of `COc1ccc2nc(N3CCN(C(=O)CS(=O)(=O)c4ccc(C)cc4)CC3)sc2c1`, the Potency is reported as “inactive”.
In the case of `CN(C)Cc1ccc(-c2nc3cccc4c3n2CCNC4=O)cc1`, the Potency is reported as “inactive”.
